Sampled rows, rich in hits. Any-hit rate of the full collection: about 22%.
LmPK inh: LmPK (Leishmania mexicana) enzyme inhibition. Q27686. purified LmPK, Kinase-Glo ATP luminescence, 1 h. Potency, µM (doses to about 57.5 µM), for the others: at the top dose activity change, negative = inhibition, hits mostly inhibitors. 290,000 tested, 0.37% active. AID 1721; also: potency is read from the fitted curve at half-maximal effect; % is scaled to controls: 0 for no effect and ±100 for the full control effect
Target sequence (Q27686 whole entry, looked up): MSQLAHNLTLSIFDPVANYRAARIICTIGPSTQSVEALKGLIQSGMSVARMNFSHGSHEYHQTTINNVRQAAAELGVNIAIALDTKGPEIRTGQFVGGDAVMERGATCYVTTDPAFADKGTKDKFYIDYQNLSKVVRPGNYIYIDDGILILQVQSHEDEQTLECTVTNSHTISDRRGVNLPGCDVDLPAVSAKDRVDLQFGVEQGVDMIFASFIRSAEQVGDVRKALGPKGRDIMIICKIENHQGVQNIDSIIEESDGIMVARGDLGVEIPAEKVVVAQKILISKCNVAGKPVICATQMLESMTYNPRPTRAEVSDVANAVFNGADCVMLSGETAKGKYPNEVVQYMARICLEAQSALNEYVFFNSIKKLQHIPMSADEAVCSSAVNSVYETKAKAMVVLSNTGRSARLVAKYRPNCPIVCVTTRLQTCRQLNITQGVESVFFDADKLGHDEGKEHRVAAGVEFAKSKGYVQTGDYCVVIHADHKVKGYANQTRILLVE
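Purified LmPK (0.1 nM) with 0.5 mM PEP and 0.1 mM ADP in imidazole buffer pH 7.2 with MgCl2/KCl, 1 h at room temperature. ATP formed was read by luciferase luminescence and normalized to no-enzyme and uninhibited controls.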
Pf growth 96h: inhibits malaria parasite growth, 96 h | P. falciparum luciferase reporter growth, 96 h | Potency, µM (doses to about 28.7 µM), without a hit: at the top dose activity change, negative = inhibition, hits mostly inhibitors | 320,000 tested, 6.9% active | AID 504834; also: potency is read from the fitted curve at half-maximal effect; % is scaled to controls: 0 for no effect and ±100 for the full control effect
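96 h incubation, 37 C, 5% CO2, of luciferase-reporter P. falciparum-infected RBCs (2% hematocrit, 0.05% parasitemia final) with test compounds; endpoint luminescence.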
Shiga inhibitor: blocks Shiga toxin action in Vero cells. Vero cells, Shiga toxin protein synthesis inhibition reporter. inhibition, % at 38.7 µM. 290,000 tested, 9.2% active; in the data active = inhibition mostly above about 28%, no sharp cut-off; inactive = mostly below about 43%; also: 0% is about no effect
Pf growth 48h: P. falciparum growth inhibition at 48 hours (one generation) | 310,000 tested, 5.9% active | P. falciparum luciferase growth in erythrocytes, 48 h | AID 504832 | Potency, µM (highest dose often 28.7 µM), inactives show at the highest dose activity change, negative = inhibition, usual class: inhibitors; also: potency is read from the fitted curve at half-maximal effect; % is scaled to controls: 0 for no effect and ±100 for the full control effect
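Here the parasites carry a stable luciferase gene and grow inside erythrocytes in Albumax-based RPMI medium with compound for one erythrocytic cycle. Activity is scored as loss of luminescent signal.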
CHX counter: counter-screen for Shiga toxin inhibitors: cycloheximide protein synthesis inhibition | cell reporter, cycloheximide protein synthesis inhibition counterscreen | max response, % | 300,000 tested, 12% active | AID 2314; in the data active = max response mostly above about 13%, no sharp cut-off; inactive = mostly below about 14%; also: read at 38.3 µM for the half of the compounds with a filed dose; 0% is about no effect
Active calls of the source: *; i = inactive; u = inconclusive; x = no result shown; ! = a repeat was not active. Unless noted, calls follow the shape of the dose curve; as a rule, active = well fitted inhibition curve with a large enough effect; inconclusive = small, poorly fitted or top-dose-only effect, or another doubt; inactive = no such curve, though single readings can be large or run the other way.

SMILES	LmPK inh	Pf growth 96h	Shiga inhibitor	Pf growth 48h	CHX counter
O=C(COc1ncnc2cc(Cl)ccc12)c1ccc2c(c1)OCCO2	0.5%	133.4%	74.0*	159.3%	28.5*
CCCn1c(SCC(=O)N2c3ccc(F)cc3CCC2C)nnc1-c1ccccn1 (centres undefined)	-0.2%	u	-11.5	10.0%	-3.5
CCCn1c(=O)c2sccc2n2c(CCCC(=O)NC3CCN(Cc4ccccc4)CC3)nnc12	-2.2%	u	-5.0	15.2%	1.1
COC(=O)c1c(O)c2ccccc2[nH]c1=O	5.0%	x	-2.6	-1.6%	-0.6
O=C(c1ccco1)N1CCN(Cc2ccccc2Br)CC1	7.1%	u	56.2*	-10.7%	34.1*
Cc1cccc2sc(N(CCCN(C)C)C(=O)c3ccc(S(=O)(=O)N4CCc5ccccc5C4)cc3)nc12	6.8%	u	14.6	9.28µM*	18.1
CC(C)(C)N1CC(C(=O)Nc2ccc(C#N)cc2)CC1=O (centres undefined)	6.4%	196.5%	22.5	1.1%	2.9
CCN(C(=O)CO/N=C/c1ccc(OC)cc1OC)c1c(N)n(Cc2ccccc2)c(=O)[nH]c1=O	x	-0.8%	x	-21.1%	x
Cc1ccc2sc(N(CCCN(C)C)C(=O)c3ccc(S(=O)(=O)N4CCOCC4)cc3)nc2c1C	x	u	x	13.1µM*	x
COc1ccc(-c2cc(CCCC(=O)NCCc3ccccc3)no2)cc1	-0.3%	-3.9%	66.7*	18.7%	63.7*
O=C(NCC(c1ccco1)N1CCCCC1)c1cccc(S(=O)(=O)Nc2ccc(F)cc2)c1 (centres undefined)	x	u	x	10.4µM*	x
O=C(O)c1ccc(/C=N/NC(=O)c2ccc(F)cc2)cc1	1.2%	-17.9%	7.4	30.4%	15.9
COC(=O)c1ccc(C(=O)N(C)C2CCCN(Cc3ccccc3F)C2)cc1 (centres undefined)	1.0%	0.0%	-6.7	-13.3%	-2.1
COc1ccc(C2c3[nH]c4ccccc4c3C[C@H]3C(=O)N(C4CCN(Cc5ccccc5)CC4)CC(=O)N23)cc1OC (some centres undefined)	6.2%	1.47µM*	-6.9	1.47µM*	-1.6
CCCOc1ccccc1C1C(C(=O)OC)=CN(C(C)C)C=C1C(=O)OC	-0.9%	x	29.1	13.1µM*	-1.5
COc1ccccc1C(=O)NC(=S)Nc1ccc(NC(=O)c2ccco2)cc1	5.7%	5.22µM*	23.1	u	8.4
O=C(NCc1ncc(C(F)(F)F)cc1Cl)Nc1ccccc1	-1.3%	-8.3%	18.3	-6.4%	12.3
O=C(Nc1ccc2nc3n(c(=O)c2c1)CCCCC3)c1ccccn1	-13.9%	-35.2%	59.2*	1.5%	35.5*
O=C(O)c1cc2c(o1)CCC/C2=N\O	3.1%	-1.6%	-5.1	17.9%	-7.1
O=C(NCc1ccco1)c1ccccc1NS(=O)(=O)c1ccc(Br)s1	3.0%	u	-10.9	35.3%	-2.3
COCCn1c(SCC(=O)N2CC(=O)Nc3ccccc32)nc2ccccc2c1=O	0.8%	u	23.9	u	5.0
CC(NC(=O)c1ccco1)c1nc(-c2ccc(C(C)(C)C)cc2)no1 (centres undefined)	-1.3%	u	49.0*	-3.5%	15.2
CCN(CC)c1ccc(CN(C(=O)c2cccs2)C2CCS(=O)(=O)C2)cc1 (centres undefined)	-2.3%	u	-4.6	u	-1.9
O=C(Nc1cnccn1)c1ccc(F)cc1Cl	-4.0%	u	11.2	1.4%	-1.0
COc1cc(NC(=O)c2ccc(C(C)(C)C)cc2)c(OC)cc1NC(=O)CN1CCCCC1	5.1%	-2.6%	19.7	6.57µM*	20.1
Cc1ccc2cccc(NC(=O)c3ccc(Br)o3)c2n1	3.2%	-7.9%	8.8	-8.0%	3.0
CCCC/C=C/[C@@H](c1ccccc1)C1COC(=O)CC1O (some centres undefined)	x	x	3.0	x	2.0
CC(C(=O)N1CCCCC1)n1sc2ccccc2c1=O (centres undefined)	0.7%	-0.4%	67.4*	111.3%	31.3*
O=C(Nc1ccc(-c2nc3cc(Cl)ccc3o2)cc1)C1CCCO1 (centres undefined)	-1.6%	i	69.6*	231.9%	29.7*
COc1ccc(C(=O)NCCc2nnc3ccc(SCC(=O)N4CCCCC4)nn23)cc1	4.3%	u	-18.1	-5.4%	-0.8
